UbGFP stabilizer = inhibits proteasome, raising ubiquitin-GFP reporter fluorescence; Ubiquitin-GFP reporter cells, proteasome inhibition, GFP fluorescence; response scale: untreated = 0%, 10 µM MG-132 = 100%; Potency, µM (series often up to 45.9 µM), without a hit: top-dose activation (GFP accumulation), hits mostly activators; 67,000 tested, under 10 active; AID 526; active means well fitted activation curve with a large enough effect, not every such curve was filed as active; inconclusive means small, poorly fitted or top-dose-only effect, or another doubt; inactive means no such curve, though single readings can be large or run the other way; further: potency means the concentration at half of the fitted maximal effect
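Proteasome blockade was scored as a rise in GFP-expressing U2OS cells carrying a ubiquitin(G76V)-GFP construct, imaged after 4 hr compound treatment at 37 °C across a 46 uM–2.9 nM series.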
Pol III holo inh = DNA polymerase III holoenzyme inhibition; reconstituted DNA polymerase III holoenzyme replication, biochemical; Potency, µM (top dose mostly 57.1 µM), without a hit: at the top dose activity change, negative = inhibition; actives 0.25% (n = 71,000); AID 603; further: potency means the concentration at half of the fitted maximal effect; on the % scale 0 is the no-effect control and ±100 the full control effect
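Reconstituted *E. coli* holoenzyme (0.35 nM Pol III, 1 nM beta, 154 nM SSB, 2 nM primase) was preincubated with compound for 15 min at RT. Synthesis on 1.4 nM ssM13Gori ran 35 min, then was stopped with PicoGreen/EDTA and read as dsDNA fluorescence.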
Tau fil binding = binders of human tau filaments. P10636. recombinant tau filaments, thioflavin S fluorescence, 15 h; filaments grown with octadecylsulfate alongside compound. Potency, µM (highest dose often 57.1 µM), inactives show at the highest dose activity change, negative = inhibition. actives 2% (n = 71,000);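 further: potency means the concentration at half of the fitted maximal effect; on the % scale 0 is the no-effect control and ±100 the full control effect; actives lower thioflavin S fluorescence by blocking filaments or displacing dye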
Target sequence (P10636 whole entry, looked up): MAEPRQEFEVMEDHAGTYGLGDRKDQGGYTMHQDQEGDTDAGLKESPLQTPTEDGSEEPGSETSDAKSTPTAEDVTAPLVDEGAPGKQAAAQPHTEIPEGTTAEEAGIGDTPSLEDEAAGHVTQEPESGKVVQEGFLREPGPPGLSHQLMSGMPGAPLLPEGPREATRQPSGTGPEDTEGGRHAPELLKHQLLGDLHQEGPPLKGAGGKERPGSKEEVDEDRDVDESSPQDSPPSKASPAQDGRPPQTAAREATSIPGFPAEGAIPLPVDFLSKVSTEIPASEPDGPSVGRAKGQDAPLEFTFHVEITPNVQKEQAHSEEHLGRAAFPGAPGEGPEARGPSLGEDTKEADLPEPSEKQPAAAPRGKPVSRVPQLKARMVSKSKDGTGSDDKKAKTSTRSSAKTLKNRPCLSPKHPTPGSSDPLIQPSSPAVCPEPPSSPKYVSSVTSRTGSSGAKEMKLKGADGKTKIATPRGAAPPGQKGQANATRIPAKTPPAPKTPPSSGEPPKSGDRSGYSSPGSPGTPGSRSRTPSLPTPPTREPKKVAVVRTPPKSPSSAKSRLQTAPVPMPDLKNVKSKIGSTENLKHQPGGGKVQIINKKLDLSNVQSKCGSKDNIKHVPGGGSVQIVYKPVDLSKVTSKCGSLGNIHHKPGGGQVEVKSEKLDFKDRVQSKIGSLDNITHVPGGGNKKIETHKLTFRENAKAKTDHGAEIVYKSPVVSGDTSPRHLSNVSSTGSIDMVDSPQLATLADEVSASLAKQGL
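Tau 2 uM in ThS buffer dispensed; compound added; 60 uM ODS added (finals 1 uM tau, 30 uM ODS); 15 h 37 C; fluor ex450/em510.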
Epigenetic mod = epigenetic GFP locus derepression in mouse cells | mouse C127i GFP locus derepression, cytometry, 30 h | Potency, µM (doses to about 46.1 µM), for inactives: at the highest dose GFP derepression (activation) | actives 0.09% (n = 68,000) | AID 597; further: % of control where 0% means no effect
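Read-out is the number of GFP-positive cells, scored as fluorescent objects 20 to 120 um wide, reflecting derepression of a silenced CMV-GFP reporter in murine C127i cells after 30 h compound exposure at 37 C.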
ALOX15 inhib = inhibitors of human 15-lipoxygenase (ALOX15); AID 887; Potency, µM (highest dose often 57.1 µM), for the others: at the highest dose activity change, negative = inhibition, hits mostly inhibitors; purified 15hLO-1, xylenol orange hydroperoxide absorbance; actives 1.4% (n = 74,000); P16050; further: potency means the concentration at half of the fitted maximal effect; on the % scale 0 is the no-effect control and ±100 the full control effect; nearly all actives have a fitted effect of over 55% in size
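Inhibition is scored from a chromogenic endpoint. After 15 min enzyme-compound contact, arachidonic acid (50 uM final) reacts 6 min with 40 nM 15hLO-1 at room temperature, then Fe-XO reagent is added for 30 min and absorbance ratio recorded.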
HBB splicing = hemoglobin beta splicing modulation. actives 0.06% (n = 65,000). Potency, µM (top dose mostly 46.1 µM), for inactives: at the top dose activation, most hits filed as activators. HBB splicing reporter cell assay, activation; EGFP reporter with mutant IVS2-654 intron; response scale: normalised to 500 nM splice-correcting PNA; further: potency means the concentration at half of the fitted maximal effect; 0% is about no effect
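HeLa cells stably expressing EGFP interrupted by mutant beta-globin intron 2 (IVS2-654), 500/well in 2% FCS. Treated with compound for 2 days at 37C. Splicing correction scored as total well GFP intensity (488 nm excitation, 500-520 nm emission); 500 nM antisense PNA served as control.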
Starred values were filed as active, the others as inactive; i = inactive; u = inconclusive; x = no result given; [ ] = remark or other dose. An excerpt weighted towards active compounds, which were near 3.2% of everything screened. Unless noted, the call rests on the fitted dose curve; in most records, active means well fitted curve in the direction sought with a large enough effect; inconclusive means small, poorly fitted or top-dose-only effect, or another doubt; inactive means no such curve, though single readings can be large; an effect the other way counts as inactive or inconclusive.

SMILES | UbGFP stabilizer | Pol III holo inh | Tau fil binding | Epigenetic mod | ALOX15 inhib | HBB splicing
COc1cccc(Nc2ncc3nc(C)c(=O)n(C)c3n2)c1 | -4% | -6% | 13µM* | 19%[9.22 µM] | 26% | 2%
O=[N+]([O-])c1ccc2c(N=Nc3ccc4ccccc4c3O)c(O)cc(S(=O)(=O)O)c2c1 | -3%[9.17 µM] | -19%[11.4 µM] | 3.2µM* | -2%[9.22 µM] | 3.2µM* | -1%[9.22 µM]
O=C(Nc1ccc(-c2noc(COc3ccccc3Cl)n2)cc1)c1ccco1 | -3% | 11% | 3.2µM* | 2% | -4% | -2%
CC(=O)N1CCN(c2ccc(NCc3cccs3)cc2)CC1 | 1% | -4% | 25µM* | -2% | 13µM* | 0%
O=C(O)c1ccc(Cl)c(S(=O)(=O)Nc2ccccc2F)c1 | x | x | x | x | -9% | x
O=C(O)c1ccccc1NS(=O)(=O)c1ccc2c3c(cccc13)C(=O)N2 | -12% | -8% | -1% | -1% | -8% | -2%
O=c1[nH]c2ccc(Cl)cc2c(-c2ccccc2)c1CN1CCOCC1 | -3% | -28% | 13µM* | 0% | u | 0%[57.5 µM]
CN1CCN(c2ncc3nc(-c4ccc(Cl)cc4)c(=O)n(CCC#N)c3n2)CC1 | 10% | -8% | 3.2µM* | 2%[9.22 µM] | 6% | 0%
CN1CCN(c2ncc3nc(-c4ccc(Cl)cc4)c(=O)n(Cc4cccs4)c3n2)CC1 | 0% | 9% | 2µM* | 2%[9.22 µM] | 4% | 1%
COc1cc(C(=O)O[C@@H]2CC(C)=CC[C@@]3(C)CC[C@](O)(C(C)C)[C@H]23)ccc1O | 0% | -2% | 40µM* | -4%[9.22 µM] | x | x
O=C(Nc1ccc(C(=O)N2CCOCC2)cc1)Nc1cccc(Cl)c1 | -2% | 2% | 4% | 0% | 4% | 0%[57.5 µM]
COc1ccc(NCc2nnc(SCC(=O)Nc3cccc(C)c3)o2)cc1 | -2% | -5% | 16µM* | 0% | -1% | -2%
CC(CC(=O)O)(CC(=O)O)c1ccccc1 | -1%[9.17 µM] | -7%[11.4 µM] | 1%[11.4 µM] | 5%[9.22 µM] | -5%[11.4 µM] | 5%[9.22 µM]
CCC[C@H](Sc1nc(N)nc2nc[nH]c12)C(=O)O | -3%[9.17 µM] | 10%[11.4 µM] | 0%[11.4 µM] | 2%[9.22 µM] | 8%[11.4 µM] | -1%[9.22 µM]
COc1ccc(CCn2c(-c3ccco3)nc3ccccc3c2=O)cc1OC | 23%[9.17 µM] | -8%[11.4 µM] | 4%[11.4 µM] | 2% | 4µM* | 1%[0.0738 µM]
O=S(=O)(NCCOC12CC3CC(CC(C3)C1)C2)c1cccc2nsnc12 | 2% | -3% | 16µM* | -3% | -4% | -1%
COc1ccc(C(=O)Nc2cc(OC)cc(OC)c2)cc1 | 3% | -3% | -12% | 0% | -1% | 0%
CC1=C(SCCC#N)S/C(=C2\SC(C)=C(SCCC#N)S2)S1 | -9% | -2% | u | 0% | 13µM* | x
CN(Cc1cc(C(C)(C)C)cc(Br)c1O)Cc1cc(C(C)(C)C)cc(Br)c1O | -1%[9.17 µM] | -8%[11.4 µM] | 0%[11.4 µM] | -2%[9.22 µM] | -3%[11.4 µM] | 1%[9.22 µM]
Cc1n[nH]c(C)c1N1C(=O)c2cccc3c(N4CCCCCC4)ccc(c23)C1=O | -8% | 76% | i | 2% | u | 16µM*
Cc1ccc2c(c1)c1c3n2CCN=C3CCC1 | 3% | 0% | 13µM* | 2% | -8% | -1%
CCc1cccc(NC(=O)Nc2cccs2)c1 | -3% | -4% | u | 0% | 13µM* | -2%
O=C(NC1CCCC1)C(c1cccs1)N(Cc1ccco1)C(=O)c1csnn1 (stereo unspecified) | 1% | -1% | 8% | 2% | -6% | x
Cn1ccc2cc3c(cc21)CCN3C(=O)Nc1cccnc1 | 12% | -20% | 32µM* | 0% | -13%[25.6 µM] | 0%
COc1ccc(C2CC(=O)N3CN(Cc4ccco4)CSC3=C2C#N)cc1 (stereo unspecified) | -6% | -4% | 4% | 2% | u | 12%[0.369 µM]
CCCCCSc1nnc2c(n1)OC(C)N(C(C)=O)c1ccccc1-2 (stereo unspecified) | 3% | -4% | 25µM* | -4% | u | -1%
N/N=C1/c2ccccc2N[C@H]1OC(=O)Nc1ccccc1 | -2%[9.17 µM] | u | 3.2µM* | 3%[9.22 µM] | 1%[11.4 µM] | -1%[9.22 µM]
Cc1cc(=O)oc2c1ccc1oc(/C(=N/O)c3ccccc3)c(C)c12 | -10% | -3% | 94% | -3% | 7.9µM* | -2%
